Measurements from ChEMBL document CHEMBL5308541, “MAIP: An Open-Source Tool to Enrich High-Throughput Screening Output and Identify Novel, Druglike Molecules with Antimalarial Activity” (ACS Med Chem Lett, 2023).
The campaign covered roughly 150,000 compounds. About 540 (0.36%) showed an effect of 50% or more. Only a selection was taken, and strong results are over-represented in it overall.

Test system: Plasmodium falciparum
Assay: Primary screen in NF54 nanoGlo assay, in single point, at 2uM, 72h; a lower Z score goes with more inhibition
Format: functional, Erythrocyte
Details: timepoint 72 hour

SMILES | % Inhibition [%] | Z score
CN1CCN(C2(CNc3ncc(F)c(N(C)C)n3)CCCCC2)CC1 | 7 | -1.15
Cc1noc(-c2cccc(NC(=O)c3ccccc3-c3ncc(-c4ccccc4)o3)c2)n1 | -8 | 1.16
CN1CCN(C[C@H]2CCCN(CC(C)(C)N3CCOCC3)C2)CC1 | -20 | 3.47
Cc1cccc2c(-c3n[nH]c4ncnc(N)c34)c[nH]c12 | -3 | 0.47
CC(C)CCC1CCCC1NCCCN1CCOCC1 (stereo not drawn) | 6 | -1.29
COc1ccc2c(O)c(Br)c(C)nc2c1 | 75 | -13.24
CNc1cc(C)nc2cc(OC)ccc12 | -6 | 0.97
COc1ccc2nc3cc(Cl)ccc3c(O)c2c1 | 65 | -9.86
COCCN1CCC[C@@]2(CCN(c3ccnc4cc(Cl)ccc34)C2)C1 | 99 | -17.32
COCCN1CC[C@H](CN(C)c2ccnc3cc(Cl)ccc23)C1 | 98 | -17
CN1CCC[C@@H]1CCNc1ncnc2cccc(F)c12 | 9 | -1.43
CCN(Cc1cccc(OC2CCCC2)c1)CC1CCN(C2CCN(C)CC2)CC1 | 20 | -3.46
COc1ccc2[nH]c(CN(Cc3cccnc3)CC3CCN(C4CCCC4)CC3)c(C)c2c1 | 1 | -0.23
CCN(Cc1cc(F)ccc1-n1cccn1)CC1CCN(C2CCN(C)CC2)CC1 | 16 | -2.76
CCN(Cc1cnc(-c2ccccc2C)nc1)CC1CCN(C2CCN(C)CC2)CC1 | -7 | 1.18
CCN(Cc1cnn(-c2cccc(Cl)c2)c1)CC1CCN(C2CCN(C)CC2)CC1 | 82 | -14.12
CCN(Cc1[nH]c2ccc(Cl)cc2c1C)CC1CCN(C2CCN(C)CC2)CC1 | 85 | -14.61
Fc1ccc2ncnc(NC3CCN(C[C@H]4CCOC4)CC3)c2c1 | -10 | 2.15
CN(CCCn1ccnc1)c1ccnc2cc(Br)ccc12 | 99 | -17.18
COc1cccc(-c2nc3cc(C#N)ccc3[nH]2)n1 | 0 | 0.04
O[C@@]1(c2c[nH]nn2)CCN(c2ccnc3cc(Cl)ccc23)C1 | 44 | -6.63
N#Cc1cccc(Cl)c1N1CCC(O)(CN)CC1 | -3 | 0.43
NCC1(O)CCN(c2ccnc3cc(F)c(Cl)cc23)CC1 | 95 | -20.37
Cn1c(NCc2ccc(N3N=C(c4ccccc4)C[C@H]3c3ccccc3)cc2)nc2ccccc21 | -11 | 1.96
C[C@H]1CCCN(CCOc2ccccc2CN2CCN(c3cccnc3)CC2)C1 | -2 | 0.3
CN1CCN(CCOc2ccccc2CN2CC3CCC(C2)NC3)CC1 (stereo not drawn) | -1 | 0.22
Cc1cnccc1N1CCCN(Cc2ccccc2OCCN2CCN(C)CC2)CC1 | 96 | -19.05

SMILES | % Inhibition [%] | Z score
O=C(NC[C@@H](CN1CCCC1)C1CC1)c1ccnn1CC(F)(F)F | -1 | 0.12
C[C@@H](CS(C)(=O)=O)N(C)c1ncnc2cccc(F)c12 | 6 | -1.06
C[C@H]1CCCN(CCNC(=O)c2ccc(-c3ccc4c(=O)[nH]ccc4c3)cc2)C1 | 67 | -11.64
CN1CCC(N2CCC(CN(CCCn3cccn3)Cc3ccncc3)CC2)CC1 | -6 | 0.97
Clc1ccc2[nH]c3c(c2c1)CCCC3NC1CCN(C2CCOC2)CC1 (stereo not drawn) | 83 | -16.55
Cc1ccc2[nH]c3c(c2c1)CCCC3NC1CC2CCC1O2 (stereo not drawn) | -7 | 1.25
Cn1ncc(C(F)(F)F)c1CN[C@H]1CCCc2c1[nH]c1ccc(Cl)cc21 | -15 | 2.6
CN1CCC[C@@H](CNc2ccnc3ccncc23)[C@@H]1c1ccnn1C | 10 | -1.79
COCCN1CCC(Nc2ncnc3c(C)cccc23)CC1 | 4 | -0.91
COCCN1CCC(Nc2nccnc2NC2CCN(CCOC)CC2)CC1 | 1 | -0.15
COCCCN1CCC(Nc2ncnc3cc(C)c(C)cc23)CC1 | 96 | -16.62
COc1ccc(Nc2ncc(CN(C)CCn3ccnc3)s2)cc1 | 1 | -0.26
COCCN1CC[C@H](CNC2CCN(c3ncc4ccc(F)cc4n3)CC2)C1 | 58 | -10.01
CCc1cc(NC2CCN(CC(F)F)CC2)nc(-c2ccncc2)n1 | 4 | -0.75
CCc1cc(Nc2ccc(N3CCOCC3)nc2)nc(-c2ccncc2)n1 | 56 | -9.65
NCCc1cccc(CN2CCC[C@H](CN3CCCCC3)C2)c1 | 3 | -0.52
CN1CCC(N2CCN(Cc3c(Cl)ccc(O)c3Cl)CC2)CC1 | -11 | 1.6
O=C(NCc1ccc(N2CCNCC2)c(F)c1)c1ccc(-c2noc(C(F)(F)F)n2)cc1 | 67 | -11.53
O[C@H]1CCN(Cc2cccc(NCc3cn4ccnc4s3)c2)C1 | 52 | -7.83
OC1CCN(Cc2cccc(NCc3cccc(OCCn4ccnc4)c3)c2)CC1 | -3 | 0.55
CCNc1cc(C)nc(NCCNC(=O)Nc2cc(F)cc(F)c2)n1 | 79 | -17.07
CCNc1nc(C)cc(Nc2ccc(NC(=O)Nc3ccc(F)cc3F)cc2)n1 | 96 | -20.77
CCNc1cc(C)nc(NCCNC(=O)c2cc(-n3cccn3)nc(C)n2)n1 | -1 | 0.15
NS(=O)(=O)Cc1cccc(NC(=O)c2cc(F)cc3c(=O)c4cccc(F)c4[nH]c23)c1 | -8 | 1.68
CN(C)Cc1ccccc1NC(=O)c1cccc2c(=O)c3ccccc3[nH]c12 | -2 | 0.38
COc1cc2nc(NCC3(N4CCN(C)CC4)CCCC3)cc(C)c2cc1OC | 55 | -8.35
COc1cc2nc(N3CCC(CN4CCN(C)CC4)CC3)cc(C)c2cc1OC | -2 | 0.44
